Screening results deposited in PubChem BioAssay by National Center for Advancing Translational Sciences (NCATS).
D1 antagonist = antagonists of human D1 dopamine receptor. HEK293 TREx D1 cells, calcium flux, dopamine EC80; active compounds read low. activity change, negative = inhibition, % at 10 µM. P21728. AID 504652. hit rate 3.2% among 360,000; in the data active means activity change below about -30%; further: on the % scale 0 is the no-effect control and ±100 the full control effect
Target sequence (P21728 whole entry, looked up): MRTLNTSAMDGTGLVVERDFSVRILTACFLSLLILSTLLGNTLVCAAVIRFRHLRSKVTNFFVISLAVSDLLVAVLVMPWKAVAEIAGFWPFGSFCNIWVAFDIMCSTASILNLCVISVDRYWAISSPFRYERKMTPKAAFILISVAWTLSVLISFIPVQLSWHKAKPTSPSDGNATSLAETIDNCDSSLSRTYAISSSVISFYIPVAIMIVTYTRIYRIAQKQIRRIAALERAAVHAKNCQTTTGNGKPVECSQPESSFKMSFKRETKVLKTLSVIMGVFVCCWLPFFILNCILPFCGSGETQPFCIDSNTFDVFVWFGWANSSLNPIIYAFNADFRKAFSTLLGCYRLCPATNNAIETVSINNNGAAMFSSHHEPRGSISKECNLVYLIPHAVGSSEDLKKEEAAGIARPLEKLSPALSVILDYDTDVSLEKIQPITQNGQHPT
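Cells carrying a force-coupled, tetracycline-inducible human D1 receptor report calcium flux. Each well gets a 10 s baseline, compound with 180 s monitoring, then an EC80 dopamine stimulus with a second 180 s kinetic read.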
TRHR ag = agonists of human TRH receptor; AID 493084; hit rate 0.18% among 360,000; TRHR cells, calcium flux fluo-8, FDSS agonist mode; activation, % at 2 µM; P34981; further: 0% is about no effect
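Fluo-8-loaded TRHR cells; 10 s baseline, compound added, kinetic Ca2+ fluorescence read 1/s, agonist mode.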
D1 potentiator = potentiators of human D1 dopamine receptor | P21728 | HEK293 TREx D1 cells, calcium flux, dopamine EC20 potentiation | potentiation, % at 10 µM | hit rate 0.036% among 360,000 | AID 504651; in the data active means potentiation above about 30%; further: 0% is about no effect
TRHR PAM = TRH receptor (human) allosteric enhancement. P34981. TRHR cells, fluo-8 calcium fluorescence, EC20 TRH enhancement. enhancement, % at 2 µM. hit rate 0.66% among 360,000. AID 493056; in the data active means enhancement above about 30%; further: 0% is about no effect
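Enhancer read-out: after compound pinning and an initial kinetic agonist-mode read, an EC20 of TRH (10 nM final) was injected and fluo-8 calcium signal (Ex 480/Em 530) followed at 1 s/cycle for 100 cycles in TRHR-expressing cells.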
D1 agonist = activates the human D1 dopamine receptor; P21728; HEK293 T-REx D1 cells, calcium flux, agonist mode; activation, % at 2 µM; hit rate 1% among 360,000; AID 504660; further: 0% is about no effect
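Agonism was scored from calcium flux recorded over 180 s (1 read/s) after pintool compound addition, following a 10-cycle baseline. Cells were inducible force-coupled HEK293 TREx D1, plated overnight at 30 C and loaded with no-wash calcium dye.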
The depositor's hits bear a star; ! = repeats disagree. A selection: hits, their analogues and other compounds. The true share with any hit is near 4.7%. Unless noted, no stated cut-off is given here; in the data, active means activation above about 30%; inactive means the rest.

SMILES	D1 antagonist	TRHR ag	D1 potentiator	TRHR PAM	D1 agonist
CC(C)(C)NS(=O)(=O)c1cccc(S(=O)(=O)c2cccc(S(=O)(=O)NC(C)(C)C)c2)c1	-39.2*	0.7	-0.1	-5.6	5.4
O=S(=O)(Nc1ccc(N2CCOCC2)nn1)c1ccccc1	-47.1*	0.0	-1.6	13.4	1.9
O=C(C1CCCN1C(=O)c1cccs1)N1CCN(S(=O)(=O)c2ccc(F)cc2)CC1 (centres undefined)	15.6	-0.5	-1.7	-1.2	-0.8
COc1cc(OC)c(NC(=O)Nc2ccccc2OCc2cc(=O)n3cc(C)ccc3n2)cc1Cl	-8.8	0.3	-3.0	-7.2	-1.5
COc1cccc(N2CCN(C(=O)C3Cc4ccccc4N3C(C)=O)CC2)c1 (centres undefined)	11.0	0.3	1.4	3.6	0.3
Cc1cc(CNC(=O)c2cccc(OC3CCN(S(=O)(=O)N(C)C)CC3)c2)on1	-39.3*	0.2	-9.8	2.5	9.2
CCOC(=O)c1[nH]c(Cc2[nH]c(C(=O)OCC)c(C)c2CCC(=O)OC)c(CCC(=O)OC)c1C	-54.7*	1.1	-13.7	-5.7	3.9
Cc1ccccc1-c1noc(-c2ccc(O)cc2)n1	-41.5*	-0.7	3.9	5.2	67.8*
COc1ccc(OC(=O)c2cccc(S(=O)(=O)N3CC(C)OC(C)C3)c2)cc1 (centres undefined)	-2.3	0.5	-1.7	3.1	3.0
COc1cccc(/C=N/NC(=O)CNC(=O)c2cccnc2)c1O	-19.8	0.3	-7.4	1.9	1.0
COc1ccc(CCNC(=O)Cn2c(-c3cccs3)cc3cc(F)ccc32)cc1OC	-17.3	-0.5	-3.5	-6.5	4.1
COc1ccccc1NC(=O)CCN1C(=O)C2CC=CCC2C1=O (centres undefined)	8.4	0.2	1.0	35.0*	0.3
CNC(=O)c1ccccc1NC(=O)c1c(O)c2c([nH]c1=O)CCCC2	15.1	-0.5	-5.7	1.4	1.4
Cc1ccc(Nc2nc(N)nc(CN3CCc4ccccc4C3)n2)cc1	-36.7*	-0.4	-7.5	1.7	1.0
CCc1ccc(NC(=O)Cn2c(=O)n(CCc3ccccc3)c(=O)c3sc4ccccc4c32)cc1	-0.9	-1.3	-2.2	-3.7	2.6
N#Cc1cc2ccccc2nc1SCC(=O)Nc1ccccc1N1CCOCC1	-10.3	19.7	-3.0	-7.3	62.1*
Cc1ccc(C)n1-c1nnc(N2CCC(C(=O)Nc3ccccc3Br)CC2)s1	4.3	-1.3	-0.4	3.8	-0.6
CC(=O)c1c(C(C)=O)c(C)n(NC(=O)c2ccccc2Cl)c1C	-49.1*	-0.8	-11.8	-10.0	15.3
Cc1cccc(NS(=O)(=O)c2ccc(C(=O)NCC(c3ccccc3)N(C)C)cc2)c1C (centres undefined)	1.4	2.7	-1.9	-5.7	48.4*
CCOc1ccc(S(=O)(=O)N(C)CC(=O)N2CCCC2)cc1	-10.1	-0.2	-0.9	3.4	2.2
COc1cc2oc(=O)ccc2cc1[C@H](O)[C@@H](O)C(C)(C)O	13.6	0.3	-1.3	38.7*	-0.7
O=C(COc1ccc2c(-c3ccccc3)cc(=O)oc2c1)Nc1cccnc1	-33.0*	0.7	-9.9	-2.0	19.8
CCc1ccccc1NS(=O)(=O)c1ccc2[nH]cc(C(=O)N3CCCCC3)c(=O)c2c1	2.5	-0.9	-0.8	14.8	-1.6
CCCCn1c(N)c(N(CCOC)C(=O)c2ccc(C)c(S(=O)(=O)N3CCCCC3)c2)c(=O)[nH]c1=O	-38.0*	-0.2	-2.5	6.4	5.7
CC(NC(=O)COC(=O)/C=C/c1ccc2c(c1)OCO2)c1ccccc1 (centres undefined)	-4.6	-0.5	-3.2	3.1	1.1
SMILES	D1 antagonist	TRHR ag	D1 potentiator	TRHR PAM	D1 agonist
O=C(Cn1c(=O)n(Cc2nc(-c3ccccc3)no2)c(=O)c2ccccc21)Nc1cccc(C(F)(F)F)c1	9.3	1.6	0.0	-0.5	4.6
O=C(O)C1C2CCC(O2)C1C(=O)Nc1ccc(Cl)cc1F (centres undefined)	13.2	-0.1	-13.9	-6.7	1.5
Cc1oc(-c2ccccc2)nc1C(=O)OCC(=O)NC(C)c1ccccc1 (centres undefined)	-3.7	-1.1	9.9	8.2	0.1
Cc1cccc(N(C(=O)c2csnn2)C(C(=O)NC2CCCCC2)c2ccccn2)c1C (centres undefined)	-22.6	-0.8	-3.0	38.1*	2.4
O=C(O)C1CCC(Cn2c(SCc3cc(=O)n4cc(Br)ccc4n3)nc3ccsc3c2=O)CC1 (centres undefined)	-0.6	-0.5	-2.8	-0.2	-2.3
COc1ccccc1CNC(=O)C1CCCC1	3.1	0.0	-5.5	-2.6	-0.7
Cc1cc2oc(C(=O)Nc3c(C)n(C)n(-c4ccccc4)c3=O)c(C)c2cc1C	-1.0	-0.4	-3.3	-0.2	1.0
O=C(NCCc1ccccc1)c1cnc(Cl)c(Cl)c1	6.4	-0.2	3.6	-2.3	-0.1
Cc1cccc(C)c1NC(=O)CCS(=O)(=O)c1ccc2c(c1)n(C)c(=O)c(=O)n2C	-36.3*	1.5	-4.5	-6.4	3.4
NC(=O)C1CCN(c2nc(-c3ccc(Br)cc3)cs2)CC1	-46.1*!	0.3	-1.7	2.2	1.0
O=C(COC(=O)[C@@H]1CC(O)CN1S(=O)(=O)c1ccccc1[N+](=O)[O-])Nc1ccc2ccccc2c1 (some centres undefined)	-32.2*	0.1	-7.0	-6.2	2.3
O=C(c1noc2c1CCCCC2)N1CCN(c2ccc(Cl)cc2)CC1	0.8	0.2	-6.2	7.8	5.2
O=C(NC(=S)N1CCN(C/C=C/c2ccccc2)CC1)c1ccc(F)cc1	-15.7	-0.4	-3.1	-4.3	7.2
C=Cc1ccc(Cn2c(SCC(=O)N3CCN(c4ccc(F)cc4)CC3)nc3ccccc32)cc1	7.1	-0.2	-5.2	0.5	2.4
CCOC(=O)CSc1nc(C2CC2)cc(-c2ccc(Cl)cc2)c1C#N	-86.6*	0.4	4.2	-4.5	12.2
Cc1cccc(NC(=S)NC(=O)Cc2ccccc2)c1C	6.2	11.5	-2.8	-5.0	65.5*
COc1ccc(CCN2C(=O)CSC2c2cccc([N+](=O)[O-])c2)cc1OC (centres undefined)	-30.2*	0.1	-4.3	-5.0	-1.8
Cc1ccc(-n2ncc(C(=O)Nc3ccc4c(c3)OCO4)c2C2CCN(C(=O)OC(C)(C)C)CC2)cc1	-1.9	0.2	-2.1	3.4	0.5
O=C(Nc1cccnc1)Nc1cc(Cl)cc(Cl)c1	-33.3*	-0.3	-11.1	-12.3	23.5
CN(C)S(=O)(=O)N1C(=O)c2ccccc2C1=O	10.3	-1.5	0.9	4.8	3.9
CN(C)S(=O)(=O)N(CC(=O)NCCSCc1ccccc1)c1ccccc1	-61.0*!	-0.6	-1.8	1.1	1.4
O=C(COC(=O)C1(c2ccc(F)cc2)CCCC1)NCc1ccc2c(c1)OCO2	-31.6*	0.3	-10.0	-6.9	10.1
Cn1c(SCc2ccc(F)cc2)nc2ccc(C(=O)NCc3ccc(F)cc3)cc21	-32.4*	1.7	-3.3	6.5	13.0
